Measurements published in PubChem BioAssay (NCATS).
Results filed as inconclusive are left out. Values without a mark were called inactive. The source made the active and inactive calls. Calls follow the shape of the dose curve; as a rule, active = well fitted cell-killing curve with a large enough effect; inconclusive = small, poorly fitted or top-dose-only effect, or effect the other way; inactive = no such curve, though single readings can be large or run the other way.

test: Viability qHTS for spleen associated tyrosine kinase inhibitor (SYKi) drug resistant MV4-11 cells (AID 1963824); conditions: SYKi-resistant MV4-11 viability, CellTiter-Glo, 72 h; series mostly up to 45 µM; viability, % of control: at the top concentration; also: nearly all actives have a fitted effect of over 35% in size
How it was run: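 SYK-inhibitor-resistant MV4-11 AML cells were seeded at 500 per well onto compound and cultured 72 hours (37 °C, 5% CO2). CellTiter-Glo was then added, and after 10 min at room temperature, luminescence gave viability.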
Potency is read from the fitted curve at half-maximal effect.

SMILES	Potency	viability, % of control
C=CC(C)(C)C1(CC2NC(=O)C3CCCN3C2=O)C(=O)Nc2cc3c(cc21)C=CC(C)(C)O3 (stereo not given)	1.12 µM (active)	–
CC(=O)[C@@H]1CC[C@]2(C(=O)O)CC[C@]3(C)C(CCC4[C@@]5(C)CC[C@H](O)C(C)(C)C5CC[C@]43C)C12 (stereo not given in full)	7.09 µM (active)	–
COc1nnc2ccc(N3CCC(c4ccc(OCCN5CCN(C)C(=O)[C@H]5C)cc4)CC3)nn12	0.0372 µM (active)	–
C=C1C2=CC(O)C(C)C1(C)CC/C(C)=C/CCC1(C)OC1C2=O (stereo not given)	10.1 µM (active)	–
CCC(C)C(=O)O[C@H]1[C@H](O)[C@@]2(COC(C)=O)C(CC1(C)C)C1=CCC3[C@@]4(C)CC[C@H](O[C@@H]5O[C@H](C(=O)O)[C@@H](O)[C@H](O)[C@H]5O)[C@@](C)(CO)C4CC[C@@]3(C)[C@]1(C)C[C@@H]2O (stereo not given in full)	3.48 µM (active)	–
CC(C)S(=O)(=O)NC[C@H](C)c1ccc(-c2ccc(CCNS(C)(=O)=O)cc2)cc1	2.31 µM (active)	–
Cc1nc(Nc2n[nH]c3c2CN(C(=O)NC(CN(C)C)c2ccccc2)C3(C)C)c2sccc2n1 (stereo not given)	0.0164 µM (active)	–
C=C1C(=O)O[C@@H]2C=C(COC(C)=O)CC/C=C(\CO)CC[C@@H]12	14.3 µM (active)	–
CC(=O)O[C@@H]1CC2C(/C=C(\C)C(=O)[C@@]3(O)C[C@@H](C)[C@H](OC(=O)c4ccccc4)C3/C=C/1C)C2(C)C (stereo not given in full)	10 µM (active)	–
CCC(C)C(=O)O[C@H]1CCC=C2C=C[C@H](C)[C@H](CC[C@@H](O)C[C@@H](O)CC(=O)O)[C@H]21 (stereo not given in full)	10 µM (active)	–
N#Cc1ccc2c(c1)CCN(CCC1CCC(NC(=O)c3ccnc4ccccc34)CC1)C2 (stereo not given)	10.3 µM (active)	–
O=C1c2ccccc2-c2c(NCCc3ccccc3)c(=O)[nH]c3cccc1c23	23.1 µM (active)	–
Cc1ccc(CNc2ncnc3ccc(-c4ccc(CO)o4)cc23)o1	5.17 µM (active)	–
COc1c2cc(c(O)c1OC)CCCCC(O)CCc1ccc(O)c-2c1 (stereo not given)	14.3 µM (active)	–
Cc1cc(Cn2cnc3c2CC(C(=O)O)N(C(=O)C(c2ccccc2)c2ccccc2)C3)ccc1N(C)C (stereo not given)	–	95.7%
C=C(CO)C(=O)O[C@H]1C[C@@]23O[C@@H]2CC/C(=C/[C@H]2OC(=O)C(=C)[C@H]12)CO[C@H]3O	11.4 µM (active)	–
CC1(C)CC[C@]2(C(=O)O)CC[C@]3(C)C(=CCC4[C@@]5(C)C[C@H](O)[C@H](O[C@@H]6O[C@H](CO)[C@@H](O)[C@H](O)[C@H]6O)[C@@](C)(CO)C5[C@H](O)C[C@]43C)[C@@H]2C1 (stereo not given in full)	–	96.4% [at 17.3 µM]
CC1(C)CC[C@]2(C(=O)OC3OC(CO)C(O)C(O)C3O)CC[C@]3(C)C(=CCC4[C@@]5(C)C[C@@H](O)[C@H](OC6OC(C(=O)O)C(O)C(O)C6O)C(C)(C)C5CC[C@]43C)[C@@H]2C1 (stereo not given in full)	–	95.5% [at 9.25 µM]
C/C(=N\NC(=S)N1CCC1)c1ccccn1	0.0074 µM (active)	–
O=c1ccc2ccc(OCCCCN3CCN(c4cccc5sccc45)CC3)cc2[nH]1	7.31 µM (active)	–

SMILES	Potency	viability, % of control
COc1cc(F)c(F)c(Nc2ccc(I)cc2F)c1NS(=O)(=O)C1(CC(O)CO)CC1 (stereo not given)	0.58 µM (active)	–
O=C(OC1C=C(CO)C2C(OC3OC(CO)C(O)C(O)C3O)OC=CC12)c1ccc(O)cc1 (stereo not given)	–	95.4% [at 17.3 µM]
C=C1CC2C3(C)C(O)CC(=O)C(C)(C)C3C(O)C(OC(C)=O)C2(C)C2C(=O)OC(C)(C(=O)OC)C(=O)C12C (stereo not given)	6.32 µM (active)	–
CC(C)(CO)c1cc2cc(NC(=O)C3(c4ccc5c(c4)OC(F)(F)O5)CC3)c(F)cc2n1CC(O)CO (stereo not given)	16.4 µM (active)	–
C=C1C(=O)O[C@@H]2[C@H]1CCC(C)=C1CCC(=O)O[C@]12C	2.59 µM (active)	–
COc1cc(/C=C/C(=O)OC[C@H]2O[C@H](O[C@]3(CO)O[C@H](CO)[C@@H](O)[C@@H]3O)[C@H](O)[C@@H](O)[C@@H]2O)cc(OC)c1O	–	103% [at 17.3 µM]
Cc1cc(C)c2nc(-c3ccccn3)cc(C(=O)Nc3ccc(S(=O)(=O)Nc4onc(C)c4C)cc3)c2c1	25.9 µM (active)	–
CC(=O)c1cc(C(=O)N[C@@H](C)Cn2ccc(-c3ccc(C#N)c(Cl)c3)n2)[nH]n1	14.6 µM (active)	–
O=C1CCCC2=C1C(c1ccncc1Br)N=C(Nc1nc3ccccc3o1)N2 (stereo not given)	18.4 µM (active)	–
Cc1ccccc1-n1c([C@H](C)Nc2nc(N)nc3nc[nH]c23)nc2cccc(C)c2c1=O	2.91 µM (active)	–
CCn1c(-c2nonc2N)nc2c(C#CCO)ncc(OCCCN)c21	1.84 µM (active)	–
CO[C@H]1O[C@@H]2O[C@@]3(C)CCC4[C@H](C)CCC([C@H]1C)[C@]42OO3 (stereo not given in full)	2.91 µM (active)	–
CC1OC2OC(=O)C3(C)CC4=C(CO)C5=C(CC(=O)C4(C)C(C1=O)C23)C(C)(C)OC(=O)C5 (stereo not given)	–	87.9% [at 17.3 µM]
CNCCC(c1cccs1)c1ccc(O)c2ccccc12 (stereo not given)	14.6 µM (active)	–
COC1CC(O[C@H]2CC[C@@]3(C)C(=CC[C@]4(O)C3[C@H](O)[C@@H](O)[C@]3(C)[C@@H]([C@H](C)O)CC[C@@]34O)C2)OC(C)C1OC1CC(OC)C(OC2CC(OC)C(OC3OC(C)C(OC4OC(CO)C(O)C(O)C4O)C(OC)C3O)C(C)O2)C(C)O1 (stereo not given in full)	–	76.2% [at 9.25 µM]
COc1ccc2c(c1)C=C1Cn3c-2c(C2CCCCC2)c2ccc(cc23)C(=O)NS(=O)(=O)N(C)CCOCCN(C)C1=O	18.4 µM (active)	–
COC(=O)C1=CO[C@@H](O[C@@H]2O[C@H](CO)[C@@H](O)[C@H](O)[C@H]2O)[C@@H]2[C@@](C)(O)[C@@H](O)C[C@]12O	–	100% [at 17.3 µM]
CCC[C@@H]1C[C@@H](C(=O)N[C@@H]([C@H]2O[C@H](SC)[C@H](O)[C@@H](O)[C@@H]2O)[C@@H](C)O)N(C)C1	–	108%
CC(C)C[C@@H]1NC(=O)[C@@H]2C[C@@]34C[C@@H]5[C@@]6(C)CCCC(C)(C)C6CC[C@@]5(C)N(c5ccccc53)[C@H]4N2C1=O (stereo not given in full)	0.448 µM (active)	–
COc1ccc(-c2csc(NC(=O)[C@H]3CCCCN3S(=O)(=O)c3ccc(C)cc3)n2)cc1	5.17 µM (active)	–
